Six1-Eya2 blk: inhibitors of human Six1/Eya2 interaction; AID 651725; AlphaScreen GST-Six1/His-Eya2 binding, biochemical; active compounds read low; activity change, % (no concentration beside the values); Q15475+O00167; hit rate 0.56% among 360,000; in the data active = activity change below about -65%; inconclusive = mostly about -30% to -63%
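Compounds are tested against tagged Six1 and Eya2 proteins bridged by glutathione donor and nickel acceptor beads; after a one-hour incubation at 37 °C without light, AlphaScreen emission is recorded.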
DT40 TDP1 no CPT: qHTS for Inhibitors of human tyrosyl-DNA phosphodiesterase 1 (TDP1): qHTS in cells in absence of CPT; DT40 Tdp1-/- hTDP1 cells, no CPT, ATP luminescence, 48 h; Potency, µM (doses to about 46.2 µM), for the others: at the top dose activity change, negative = growth inhibition, usual class: inhibitors; hit rate 15% among 420,000; also: potency is read from the fitted curve at half-maximal effect; nearly all actives have a fitted effect of over 55% in size
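Seeded 400 DT40-hTDP1 cells/well (vehicle DMSO, no 20 nM CPT); pinned compounds; ≥48 hr at 37 °C; CellTiter-Glo luminescence as viability measure.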
IL-1B inflam inh: blocks inflammasome-driven IL-1 beta release | THP-1 LPS/ATP IL-1B secretion, AlphaLISA, 16 h; active compounds read low | hit rate 4.7% among 360,000 | activity change, % at 57.5 µM | AID 743279; in the data active = activity change below about -50%; inconclusive = mostly about -30% to -49%
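THP-1 cells pretreated 1 hr with compounds (up to 57.5 uM final), then stimulated with LPS (250 ng/mL final) plus ATP (1.25 mM final); secreted IL-1B measured by AlphaLISA after 16 hr, decreased signal indicating inhibition.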
DT40 TDP1 CPT: DT40-hTDP1 cell growth loss with CPT. AID 686979. hit rate 12% among 420,000. Potency, µM (top dose mostly 46.2 µM), for the others: at the top dose activity change, negative = growth inhibition, most hits filed as inhibitors. chicken DT40 Tdp1-/-;hTDP1 cells + 20 nM CPT, ATP luminescence, 48 h; also: potency is read from the fitted curve at half-maximal effect; nearly all actives have a fitted effect of over 55% in size
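Cell growth measured by CellTiter-Glo luminescence after a minimum 48 h, 37 C compound exposure with 20 nM CPT in Tdp1-knockout DT40 cells stably expressing hTDP1, seeded 400/well; qHTS titration format.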
CtBP-E1A inh: CtBP/E1A binding inhibition. hit rate 0.49% among 340,000. AlphaScreen GST-E1A/His-CtBP binding, 1536-well; active compounds read low. activity change, % (test concentration not listed); in the data active = activity change below about -65%; inconclusive = mostly about -30% to -63%
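Protein mix (5X: 125 nM each GST-E1A, His-CtBP) was incubated with pinned compound 2 h at 37 deg C in dark, in 50 mM Tris pH 8.0 buffer with 300 mM NaCl. Glutathione donor and nickel acceptor beads followed; AlphaScreen signal read after 1 h.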
TDP1 inh: inhibitors of human tyrosyl-DNA phosphodiesterase TDP1; Q9NUW8; recombinant TDP1, AlphaScreen DNA substrate cleavage; Potency, µM (doses to about 130 µM), inactives show top-dose activity change, negative = inhibition, actives largely listed as inhibitors; hit rate 0.28% among 350,000; AID 485290; also: potency is read from the fitted curve at half-maximal effect; nearly all actives have a fitted effect of over 40% in size
Target sequence (Q9NUW8 whole entry, looked up): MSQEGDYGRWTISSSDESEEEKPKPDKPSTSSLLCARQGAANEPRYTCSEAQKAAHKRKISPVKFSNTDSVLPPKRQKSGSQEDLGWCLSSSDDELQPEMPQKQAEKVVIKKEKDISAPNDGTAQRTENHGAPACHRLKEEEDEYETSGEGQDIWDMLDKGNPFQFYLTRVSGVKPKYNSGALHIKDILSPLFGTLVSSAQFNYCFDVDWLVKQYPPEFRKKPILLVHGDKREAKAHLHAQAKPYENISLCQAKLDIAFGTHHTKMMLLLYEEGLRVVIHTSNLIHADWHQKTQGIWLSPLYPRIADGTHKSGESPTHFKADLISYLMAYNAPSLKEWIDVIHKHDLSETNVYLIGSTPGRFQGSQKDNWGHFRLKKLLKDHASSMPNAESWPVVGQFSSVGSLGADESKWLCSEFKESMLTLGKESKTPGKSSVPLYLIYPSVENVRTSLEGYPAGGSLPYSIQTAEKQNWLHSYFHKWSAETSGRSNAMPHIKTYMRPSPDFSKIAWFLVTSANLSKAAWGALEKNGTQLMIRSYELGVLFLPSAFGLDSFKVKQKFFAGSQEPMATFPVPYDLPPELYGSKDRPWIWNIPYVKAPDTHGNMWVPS
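Here, a 5' biotin and 3' phosphotyrosine-FITC DNA oligonucleotide reports Tdp1 activity: intact substrate bridges AlphaScreen beads, while cleavage leaves a 3' phosphate and drops signal. All incubations at room temperature.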
* = called active by the depositor; i = inactive; ? = inconclusive; · = no result shown. In the library only some 18% were active in any assay of this set; here they are far more common. Unless noted, calls follow the shape of the dose curve; as a rule, active = well fitted curve in the direction sought with a large enough effect; inconclusive = small, poorly fitted or top-dose-only effect, or another doubt; inactive = no such curve, though single readings can be large; an effect the other way counts as inactive or inconclusive. % is scaled to controls: 0 for no effect and ±100 for the full control effect.

SMILES	Six1-Eya2 blk	DT40 TDP1 no CPT	IL-1B inflam inh	DT40 TDP1 CPT	CtBP-E1A inh	TDP1 inh
O=C(Nc1cccc(Cl)c1)N1CCCCCC1	-4	-3%	-1	-1%	5	3%
O=C(CCl)N(Cc1ccccc1)c1ccccc1	-1	5.8µM*	-96*	5.2µM*	1	-3%
Cc1nc(C)c(C(=O)N/N=C/c2c[nH]c3ccccc23)s1	-12	?	22	?	-9	4%
CC(=O)Nc1ccc(NCc2ccc(-c3ccccc3)cc2)cc1	-6	-16%	0	-24%	-7	·
CC(=O)c1ccc(NC(=O)/C(=C\c2ccccc2)NC(=O)/C=C/c2ccccc2)cc1	0	-3%	-28	15%	-2	-2%
Cc1cc(C)c(NC(=O)CSc2ccc(-c3sc(-c4ccccc4)nc3C)nn2)c(C)c1	·	15µM*	·	23µM*	·	-8%
COc1ccc(N/C(=N\c2nc(C)cc(C)n2)NC(=O)C(C)C)cc1OC	4	?	12	-23%	9	0%
COC(=O)c1ccc(N2C(=O)CC(Sc3n[nH]c(C)n3)C2=O)cc1 (stereo not drawn)	-3	5.2µM*	15	2.1µM*	0	4%
CC(C)(C)OC(=O)N1CCN(C(=O)c2[nH]cnc2C(=O)N[C@@H](Cc2ccccc2)C(=O)OCc2ccccc2)CC1	-10	?	-64*	?	-7	·
O=[N+]([O-])c1ccc(C=NN2CCCCCC2)cc1	?	18µM*	?	?	?	·
CCN1CCN(c2cc(C)c3cc(NC(=O)c4ccc(OC)c(OC)c4)ccc3n2)CC1	-13	16µM*	-26	15µM*	4	3%
CCOC(=O)C1CCN(C(=O)CN2c3ccc(C(C)C)cc3-c3ccccc3S2(=O)=O)CC1	·	?	·	21µM*	·	2%
C=C1Cc2c(Cl)cc3[nH]c4c5c3c2[C@@]2(O)[C@@H]1C[C@@H]2C(C)(C)O[C@H]5[C@@H]1CC[C@@]2(O)[C@@]35O[C@@H]3[C@@H](O)[C@@H](C(=O)O)O[C@H]5CC[C@]2(C)[C@@]41C	·	4.1µM*	·	5.8µM*	·	10%
CCOC(=O)C1=CCN(S(=O)(=O)c2ccccc2Br)C1c1ccc(Cl)c(Cl)c1 (stereo not drawn)	10	18µM*	-29	?	-11	·
CC1=C(C#N)C(c2ccoc2)C(C(=O)OCc2ccccc2)=C(N)S1 (stereo not drawn)	0	26µM*	-13	-26%	-7	1%
O=C1C=C(NCCc2cc(Br)c(O)c(Br)c2)C(=O)c2ncccc21	-86*	2.1µM*	-105*	1.2µM*	-92*	·
COc1ccccc1NC(=O)N1CCN(c2ccc3nncn3n2)CC1	0	-4%	9	-4%	1	·
COc1ccc(NC(=O)c2cc(OC)c(OC)c(OC)c2)cn1	15	-4%	-9	-11%	62	4%
CC1CCN(CC(O)Cn2c3ccccc3c3ccccc32)CC1 (stereo not drawn)	1	?	-63*	-23%	4	3%
COc1ccc(OC)c(NC(=O)COC(=O)c2c(C)noc2C)c1	1	7%	?	-1%	0	0%
Cc1[nH]c2ccccc2c1C(=O)C(=O)N1CCOCC1	4	15%	-11	17%	3	6%
C[C@@H](NC(=O)[C@@H]1CCCN1C(=O)[C@@H]1CCCN1)c1ccccc1	-6	-19%	25	-16%	0	·
COC(=O)c1sc(S(=O)(=O)N2CCN(c3ccc(OC)cc3)CC2)c(C(=O)OC)c1C	-19	?	46	-6%	-16	-4%
Cc1ccc2c(c1)c1nnc(SCC(=O)N3CCN(c4ccc(F)cc4)CC3)nc1n2CC(=O)O	0	-19%	17	0%	0	-3%
Cc1ccc(C(=O)NCCSCc2ccccc2)cc1[N+](=O)[O-]	6	?	-7	?	6	4%
SMILES	Six1-Eya2 blk	DT40 TDP1 no CPT	IL-1B inflam inh	DT40 TDP1 CPT	CtBP-E1A inh	TDP1 inh
COc1ccc(/C=N/NC(=O)CNC(=O)COc2ccccc2)cc1	3	-16%	-7	-6%	2	3%
COc1ccc(C)cc1NC(=O)C(Sc1nnc(-c2ccncc2)n1-c1ccc(Cl)cc1)c1ccccc1 (stereo not drawn)	-19	16µM*	-59*	?	0	0%
Cc1ccc(CNC(=O)COC(=O)c2ccc(Cl)c(N)c2)cc1	-2	-10%	23	23µM*	-5	0%
O=C(Nc1cc(Cl)ccc1Cl)C1Cc2ccccc2O/C1=N\O (stereo not drawn)	8	-11%	?	-3%	2	·
Cc1ccc2oc(-c3cc(NC(=O)CC(C)C)ccc3Cl)nc2c1	·	12µM*	·	10µM*	·	·
Cc1cc(NCc2ccccc2Cl)n2cnnc2n1	·	9.2µM*	·	12µM*	·	7%
Cc1ccc(Cl)cc1N1CCN(C(=O)C2CCN(c3nnc(-n4cccc4)s3)CC2)CC1	-8	16µM*	-19	?	-28	4%
CS(=O)(=O)N(Cc1nc(-c2ccc(F)cc2)no1)c1ccccc1Cl	-2	?	?	18µM*	3	·
COc1ccc(CN2C(=O)C(NC(=O)c3ccccc3C)(C(F)(F)F)N=C2c2ccccc2)cc1 (stereo not drawn)	·	15µM*	·	21µM*	·	5%
COc1ccc(NC(=O)CC2C(=O)N(c3ccc(C)cc3)C(=O)N2CCc2ccccc2)cc1 (stereo not drawn)	·	15µM*	·	15µM*	·	6%
O=C1c2ccccc2C(=O)N1/N=C/c1ccc(Oc2ccc([N+](=O)[O-])cn2)cc1	3	-8%	8	2%	-9	8%
COc1ccc(C(=O)Cn2c(C(=O)/C=C/c3ccccc3)nc3ccccc32)cc1	-4	23µM*	-27	15µM*	-6	7%
COc1cccc(/C=N/Nc2nnc(C)n2N)c1O	-73*	21µM*	7	?	-88*	·
COc1ccc(-c2nnc(SCC(=O)Nc3cc(C)on3)n2N)cc1OC	3	-7%	25	-10%	-4	3%
Cc1ccc(C)c(NC(=O)C(OC(=O)c2ccc(CO)cc2)c2ccccc2)c1 (stereo not drawn)	1	-3%	9	-5%	3	-6%
O=S(=O)(NCCc1csc2nc(-c3ccc(F)cc3)nn12)c1ccc(Oc2ccccc2)cc1	·	21µM*	·	15µM*	·	5%
CCCNC(=O)CSc1ccc(S(=O)(=O)N(C)C2CCCCC2)cn1	-3	?	14	-32%	3	·
